CDK5 inh: inhibitors of human CDK5/p35 kinase | Recombinant CDK5/p35, ADP-Glo luminescence, 60 min | inhibition, % at 10 µM | hit rate 0.01% among 330,000;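 active = highest replicate inhibition of at least 50% and at least 75% of replicates reaching 50%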;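 note: plate controls were DMSO neutral control for no effect and GW8510 at 10 µM for full effect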
Target sequence (Q00535 whole entry, looked up): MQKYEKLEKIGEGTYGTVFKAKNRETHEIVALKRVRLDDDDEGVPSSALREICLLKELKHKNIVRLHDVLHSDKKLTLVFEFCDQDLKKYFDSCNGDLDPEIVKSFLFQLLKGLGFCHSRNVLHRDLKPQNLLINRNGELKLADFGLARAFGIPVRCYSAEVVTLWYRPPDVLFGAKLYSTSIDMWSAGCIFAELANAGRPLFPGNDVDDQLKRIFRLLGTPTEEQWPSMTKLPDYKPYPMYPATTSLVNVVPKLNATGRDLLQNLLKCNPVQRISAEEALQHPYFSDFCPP
Target sequence (Q15078 whole entry, looked up): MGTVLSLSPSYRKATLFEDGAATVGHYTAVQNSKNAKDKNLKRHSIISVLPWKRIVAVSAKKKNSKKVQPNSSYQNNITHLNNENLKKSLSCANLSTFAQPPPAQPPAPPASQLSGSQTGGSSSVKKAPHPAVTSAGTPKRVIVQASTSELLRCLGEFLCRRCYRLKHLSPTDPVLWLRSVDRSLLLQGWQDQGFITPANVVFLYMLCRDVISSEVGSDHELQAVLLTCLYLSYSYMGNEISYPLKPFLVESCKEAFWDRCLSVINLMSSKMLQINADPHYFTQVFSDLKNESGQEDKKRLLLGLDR
PvdQ acylase: P. aeruginosa PvdQ acylase inhibition; purified PvdQ acylase, fluorescence plate reader; hit rate 0.063% among 340,000; inhibition, % at 10 µM; in the data active = inhibition above about 30%, passing the limit was not always enough;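 note: 0% = vehicle neutral wells and 100% = reference inhibitor wells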
PglD DTNB: PglD (C. jejuni) enzyme inhibition | purified PglD enzyme, DTNB colorimetric CoA detection | inhibition, % at 12.5 µM | hit rate 0.098% among 360,000 | AID 602405; in the data active = inhibition above about 16%, passing the limit was not always enough
dFosB act-1: activators of mouse delta FosB homodimer; hit rate 0.99% among 340,000; AID 493131; P13346; purified delta FosB, TAMRA-CDK5 oligo fluorescence polarization; percent of positive-control signal above neutral wells; activation, % at 25 µM;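 active = mean activation above about 17%, with every replicate also reaching it, limit read from the data, passing the limit was not always enough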
FGF22 binding: binders of recombinant human FGF22 by thermal shift; Q9HCT0; SYPRO orange fluorescence; percent of sucrose octasulfate shift, DMSO zero; activity (Tm shift, normalised), % at 9.99 µM; hit rate 1.5% among 340,000; AID 651658;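 active = mean Tm shift, scaled 0 neutral to 100 positive control, at about 1.3% or above, every replicate too, limit read from the data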
SIRT5 inh: sirtuin-5 (human) deacylase inhibition; Purified SirT5, succinyl-peptide AMC, trypsin-coupled fluorescence; inhibition, % at 15 µM; hit rate 1.1% among 330,000; in the data active = inhibition above about 15%
dFosB act-2: activators of mouse delta FosB homodimer DNA binding. activation, % at 24.9 µM. purified delta FosB, TAMRA-CDK5 oligo fluorescence polarization; normalised: neutral wells 0, positive control 100. 2,400 tested, under 10 active. shares compounds with dFosB act-1;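 active = highest replicate activation at or above 34% and every replicate reaching that threshold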;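 note: higher polarization means more probe DNA bound by delta FosB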
An asterisk follows results filed as active; nt = no result shown. A selection: hits, their analogues and other compounds. The true share with any hit is near 2.8%.

SMILES	CDK5 inh	PvdQ acylase	PglD DTNB	dFosB act-1	FGF22 binding	SIRT5 inh	dFosB act-2
CCCC#Cc1ccc2c(c1)O[C@H](CN(C)C(=O)c1ccccn1)[C@H](C)CN([C@H](C)CO)S2(=O)=O	nt	nt	-2	nt	0	6	nt
OC[C@@H]1[C@@H](c2ccccc2)C2(CN(CC3CC3)C2)N1Cc1cncnc1	nt	nt	nt	nt	0	0	nt
COc1ccccc1NC(=O)CSc1nc2n[nH]c(C)c2c(=N)n1-c1ccccc1Cl	-1	-13	nt	53*	nt	nt	-2
Cn1c(=O)c2c(nc(NCCNC(=O)c3ccco3)n2Cc2ccccc2)n(C)c1=O	-1	-17	-11	5	0	-8	nt
COc1ccc(-c2noc(CCC(=O)NCc3cc(Br)ccc3OC)n2)cc1	0	-12	2	3	nt	nt	nt
C[C@@H]1CN([C@@H](C)CO)C(=O)c2cccc(NC(=O)C3CC3)c2O[C@@H]1CN(C)S(=O)(=O)c1cccs1	nt	nt	-1	nt	0	-3	nt
COc1ccc(CN(C)C[C@@H]2OCCCC[C@H](C)Oc3ccc(NC(=O)Nc4cccc5ccccc45)cc3C(=O)N([C@@H](C)CO)C[C@@H]2C)cc1	nt	nt	1	nt	-1	6	nt
Cc1cc(C)c2cc(CN(CCN3CCCC3)C(=O)Nc3ccc(F)cc3)c(=O)[nH]c2c1	-1	4	11	31*	nt	nt	-8
O=C(CCNC(=O)c1ccccc1Cl)Nc1cc(C(F)(F)F)ccc1Cl	-2	-1	nt	34*	0	-6	6
COC(=O)c1ccc(OCC(O)CNC2CCCC2)cc1 (configuration not stated)	-2	-6	-4	1	0	-4	nt
O=C(COC(=O)c1ccc(Br)cc1)NCc1ccc(F)cc1	-2	-2	-3	20*	0	2	2
COc1ccc(NS(=O)(=O)c2ccc(O)c(NC(=O)c3ccc(S(=O)(=O)N4CCCC4)cc3)c2)cc1	0	-13	-2	20*	0	-3	0
COc1ccc(/C=C/C(=O)NC(=S)Nc2ccccc2)cc1OC	1	2	4	33*	0	-8	0
C[C@@H]1CN([C@H](C)CO)C(=O)Cc2cc(NC(=O)CCC(F)(F)F)ccc2O[C@@H]1CN(C)S(=O)(=O)c1cn(C)cn1	nt	nt	1	nt	0	nt	nt
CC(C)NC(=O)N(C)C[C@@H]1Oc2c(NC(=O)c3cnccn3)cccc2C(=O)N([C@@H](C)CO)C[C@H]1C	nt	nt	7	nt	0	-1	nt
CCOCCCNC(=O)c1ccc(C2SCC(=O)N2Cc2ccccc2)cc1 (configuration not stated)	0	-15	2	-12	0	-2	nt
CO[C@H]1CN(C)C(=O)c2ccc(NC(=O)C3CCOCC3)cc2OC[C@H](C)N(Cc2nccs2)C[C@@H]1C	nt	nt	nt	nt	0	-2	nt
O=C(C[C@H]1C=C[C@@H](NC(=O)CN2CCOCC2)[C@@H](CO)O1)NC1CCC1	nt	nt	13	nt	0	0	nt
CN(C)c1nc(NCc2ccccc2)nc(N/N=C/c2ccc(Cl)cc2Cl)n1	0	-7	nt	17*	nt	nt	5
Cc1cccc(Nc2nnc(SCC(=O)NC3CCCc4ccccc43)s2)c1 (configuration not stated)	nt	1	7	21*	0	-3	-3
O=C(NC[C@H]1[C@@H](c2ccccc2)[C@@H](CO)N1C(=O)Cc1cccnc1)C1CCC1	nt	nt	-2	nt	nt	nt	nt
O=C(Nc1ccc(F)cc1)C1CCN(c2ncnc3c2nc2n3CCCCC2)CC1	-1	-6	4	48*	0	4	3
COC(=O)Nc1ccc(S(=O)(=O)NNC(=O)c2c(O)c3ccccc3[nH]c2=O)cc1	0	14	-3	24*	0	-2	-1
C[C@@H]1CN([C@@H](C)CO)C(=O)Cc2cc(NC(=O)C3CC3)ccc2O[C@@H]1CN(C)C(=O)Nc1cccc2ccccc12	nt	nt	1	nt	0	0	nt
Cc1cc(C)cc(NC(=O)Cn2nnc(C(=O)NCc3cccs3)c2N)c1	nt	-3	nt	58*	0	-3	3
SMILES	CDK5 inh	PvdQ acylase	PglD DTNB	dFosB act-1	FGF22 binding	SIRT5 inh	dFosB act-2
CCOC(=O)Nc1ccc2c(COC(=O)CN(C)S(=O)(=O)c3ccc(C)cc3)cc(=O)oc2c1	1	1	-3	36*	0	-2	7
CN(C)C(=O)c1cccc(-c2ccc([C@H]3[C@@H](CO)N4CCCCN(C(=O)C5CCCC5)C[C@H]34)cc2)c1	nt	nt	-1	nt	0	2	nt
CCC(=O)N1C[C@H](C)[C@@H](OC)CN(C)C(=O)c2ccc(NC(=O)c3cc(C)on3)cc2OC[C@H]1C	nt	nt	-3	nt	nt	nt	nt
COC(=O)c1sc2ncccc2c1OCc1c(Cl)cccc1Cl	0	-16	1	35*	nt	nt	5
CCCNC(=O)N1C[C@H](C)[C@H](OC)CN(C)C(=O)c2cc(NS(=O)(=O)CC(F)(F)F)ccc2OC[C@@H]1C	nt	nt	-1	nt	0	-5	nt
COc1ccc(NC(=O)CSc2nnnn2C)cc1	1	-15	nt	-4	0	-2	nt
C[C@@H]1CCCCO[C@H](CN(C)S(=O)(=O)c2cccs2)[C@H](C)CN([C@@H](C)CO)C(=O)c2cc(NS(C)(=O)=O)ccc2O1	nt	nt	-1	nt	1	1	nt
CCCc1cc(=O)[nH]c(SCC(=O)Nc2cccc3ccccc23)n1	-2	-15	5	22*	0	0	2
Cc1ccc(OCCCC(=O)NCc2ccco2)cc1	-2	-9	-3	-12	nt	nt	nt
O=C(NCc1ccc(F)cc1)[C@H]1[C@H](CO)[C@H]2Cn3c(cccc3=O)[C@H]2N1CC1CC1	nt	nt	2	nt	0	0	nt
Cc1ccc(NC(=O)CNC(=O)N2CC(=O)Nc3ccccc32)cc1F	2	8	1	-8	0	-6	nt
COc1ccc(NC(=O)Cn2ncn3nc(-c4ccc(OC)cc4)cc3c2=O)cc1	-3	-19	0	63*	0	-4	-1
Cc1cc(C)c2nc(N(CCN(C)C)C(=O)c3ccc4ccccc4c3)sc2c1	0	1	-1	21*	0	-8	6
Cc1nn(-c2cccc(Cl)c2)c(Cl)c1/C=N/NC(=O)c1cccnc1	0	-4	nt	23*	43	-1	0
CC=Cc1ccc2n(c1=O)C[C@H]1[C@H](CO)[C@@H](C(=O)NCc3ccccc3)N(CCC(F)(F)F)[C@@H]21 (mixture of isomers)	nt	nt	-1	nt	0	-3	nt
CN(C)CCN(C(=O)c1ccc(S(=O)(=O)N(C)c2ccccc2)cc1)c1nc2ccc(Cl)cc2s1	1	-5	-1	28*	0	-3	1
C=CCn1c(SCC(=O)Nc2ccccc2OC)nc2c([nH]c3ccccc32)c1=O	0	-10	-5	44*	0	-1	0
Cc1cccc(NC(=O)c2cc(-c3cccnc3)nc3c(C)cccc23)n1	0	-5	5	55*	0	-3	0
CCCCOc1ccc(C(=O)Nc2ccc3c(c2)C(=O)NC3=O)cc1	1	7	-3	6	0	-7	nt
CCC(=O)N1[C@H](CN(C)C(C)=O)[C@@H](c2ccc(-c3ccccc3)cc2)[C@@H]1CO	nt	nt	4	nt	0	0	nt
COc1ccc(CN(C)C[C@@H]2OCCCC[C@H](C)Oc3ccc(NC(=O)CCCN(C)C)cc3C(=O)N([C@@H](C)CO)C[C@H]2C)cc1	nt	nt	nt	nt	0	-7	nt

Screening results deposited in PubChem by Broad Institute.
